# rTrxR1 inhibitor: qHTS Assay for Inhibitors of Mammalian Selenoprotein Thioredoxin Reductase 1 (TrxR1): qHTS; Potency, µM (series often up to 114 µM), without a hit: top-dose activity change, negative = inhibition, hits mostly inhibitors; Thioredoxin reductase 1, cytoplasmic (Rattus norvegicus), O89049; actives 1% (n = 390,000); AID 588453, 2011; recombinant rTrxR1, NADPH fluorescence consumption, selenite substrate; also: % is scaled to controls: 0 for no effect and ±100 for the full control effect; nearly all actives have a fitted effect of over 65% in size
#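 Rat TrxR1 (90 nM in the dispensed reagent) was pre-reduced with 400 uM NADPH for 5 min at room temperature, then incubated with compound for 15 min. After 400 uM selenite was added, NADPH fluorescence (Ex 340/Em 450 nm) was followed for 8 min.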
# Nrf2 block: Nrf2 qHTS screen for inhibitors | A549 ARE-Fluc reporter, luciferase luminescence, 18-24 h | AID 504444, 2011 | Potency, µM (doses to about 46 µM), for inactives: at the highest dose activity change, negative = inhibition, usual class: inhibitors | actives 2.1% (n = 360,000); also: % is scaled to controls: 0 for no effect and ±100 for the full control effect; nearly all actives have a fitted effect of over 60% in size
#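 Two sequential reads on A549 ARE_Fluc cells exposed to compound for 18-24 h: a CellTiter-Fluor fluorescence read for viability, then a luciferase luminescence read for Nrf2/ARE activity.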
# Mito fusion yeast: qHTS Assay for Small Molecule Inhibitors of Mitochondrial Division or Activators of Mitochondrial Fusion; actives 0.23% (n = 320,000); S. cerevisiae fusion-defective mutant growth rescue, CellTiterGlo 48 h; Potency, µM (highest dose often 46.1 µM), without a hit: top-dose growth rescue (activation), most hits filed as activators; also: % of control where 0% means no effect; nearly all actives have a fitted effect of over 45% in size
#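 Luminescent cell viability in 1536-well qHTS format served as the measure of rescued growth in ts fusion-mutant S. cerevisiae cultured on non-fermentable YPEG for 48 hours at 37C.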
# A549 viability: Nrf2 qHTS screen for inhibitors: counterscreen for cytotoxicity | A549 ARE-Fluc cells, CellTiter-Fluor viability, 18-24 h | Potency, µM (top dose mostly 46 µM), without a hit: at the highest dose activity change, negative = cytotoxicity, usual class: inhibitors | actives 0.16% (n = 390,000); also: % is scaled to controls: 0 for no effect and ±100 for the full control effect
#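 A549 ARE_Fluc cells in 5% FBS OPTI-MEM were exposed to compounds in concentration-response for 18-24 h at 37 deg C. Viability was read by CellTiter-Fluor fluorescence (Ex 405/Em 525) after 30 min, before the luciferase read.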
# IDH1 R132H inh: qHTS for Inhibitors of mutant isocitrate dehydrogenase 1 (IDH1): qHTS | IDH1-R132H enzyme, NADPH consumption, diaphorase/resazurin fluorescence | Potency, µM (highest dose often 76.6 µM), for the others: at the top dose activity change, negative = inhibition, actives largely listed as inhibitors | actives 0.093% (n = 390,000) | AID 602179, 2012; also: % is scaled to controls: 0 for no effect and ±100 for the full control effect; nearly all actives have a fitted effect of over 65% in size
# Target sequence (O75874 whole entry R132H, stated change not applied): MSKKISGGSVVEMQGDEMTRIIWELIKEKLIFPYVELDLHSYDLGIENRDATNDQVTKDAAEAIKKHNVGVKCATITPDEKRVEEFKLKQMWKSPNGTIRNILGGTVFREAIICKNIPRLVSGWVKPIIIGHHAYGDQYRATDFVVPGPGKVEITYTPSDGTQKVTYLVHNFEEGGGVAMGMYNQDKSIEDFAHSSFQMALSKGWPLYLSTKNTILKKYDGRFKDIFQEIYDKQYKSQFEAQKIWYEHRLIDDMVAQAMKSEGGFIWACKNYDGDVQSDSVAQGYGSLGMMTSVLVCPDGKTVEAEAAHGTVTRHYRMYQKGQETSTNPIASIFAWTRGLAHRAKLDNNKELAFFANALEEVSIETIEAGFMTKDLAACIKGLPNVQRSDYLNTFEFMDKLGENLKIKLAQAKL
#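 IDH1-R132H (0.5 ug/mL) preincubated 30 min with compound, then NADPH (0.016 mM) and alpha-KG (2 mM) added; 80 min at RT, pH 7.5. Remaining NADPH coupled via diaphorase/resazurin to fluorescence (540/590 nm); concentration-response curves normalized to no-enzyme control.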
# TrxR1 substrate: qHTS Assay for Substrates of Mammalian Selenoprotein Thioredoxin Reductase 1 (TrxR1): qHTS; Thioredoxin reductase 1, cytoplasmic (Rattus norvegicus), O89049; purified TrxR1 substrate turnover, NADPH consumption readout; Potency, µM (doses to about 114 µM), for inactives: at the top dose activity change, negative = substrate turnover; actives 0.01% (n = 390,000); also: % is scaled to controls: 0 for no effect and ±100 for the full control effect; nearly all actives have a fitted effect of over 50% in size
#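 Rat TrxR1, dispensed at 90 nM, was prereduced with 400 uM NADPH (final) for 5 min at ~22 deg C, then incubated with compound 15 min before 400 uM selenite. A first-read NADPH fluorescence drop versus no-compound background flagged substrates.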
# Numbers without * were called inactive; u = inconclusive; x = not tested or not shown; ! = repeats disagree; [ ] = another dose, or the depositor's remark. Hits are enriched below; roughly 3.1% of the tested compounds scored in any of these assays. Calls follow the shape of the dose curve; as a rule, active = well fitted curve in the direction sought with a large enough effect; inconclusive = small, poorly fitted or top-dose-only effect, or another doubt; inactive = no such curve, though single readings can be large; an effect the other way counts as inactive or inconclusive. Potency is read from the fitted curve at half-maximal effect.
SMILES,rTrxR1 inhibitor,Nrf2 block,Mito fusion yeast,A549 viability,IDH1 R132H inh,TrxR1 substrate
Cc1cc(C(=O)Nc2ccc(CC(=O)O)cc2)c(C)o1,15%,5.2µM*,-3%,4%,-4%,-1%
O=C(NCc1ccc(Cl)cc1)C1CCN(C(=O)c2cnn(-c3ccccc3)c2-n2cccc2)CC1,6%,u,x,-20%,-16%,3%
COc1ccc2c(c1)c(CC(=O)Nc1c(C)cccc1C)c(C)n2C(=O)c1ccc(Cl)cc1,6%,23µM*,x,-20%,x,-4%
COC(=O)C1=C(c2ccc(Cl)c(C(F)(F)F)c2)C[C@@H]2CC[C@H]1N2C(=O)NCCOc1ccccc1Cl,-7%[57.1 µM],23µM*,2%,u,-10%,-5%[57.1 µM]
COC(=O)C1=C(c2ccc3ccccc3c2)C[C@@H]2CC[C@H]1N2C(=O)NCc1ccc(C(F)(F)F)cc1,33%[57.1 µM],23µM*,-3%,-25%,-5%,5%[57.1 µM]
COC(=O)C1=C(c2ccc(F)cc2OCc2ccccc2)C[C@@H]2CC[C@H]1N2C(=O)NCCc1ccc(F)cc1,21%[57.1 µM],18µM*,u,u,4%,8%[57.1 µM]
COC(=O)Cn1cc(C=C2C(=O)NC(=O)NC2=O)c2ccccc21,u,-3%,3%,-1%,8%,-2%
Cc1cc(-c2nc3ccccc3s2)ccc1NC(=O)c1cc(Cl)ccc1Cl,7%,u,x,-5%,12%,12%
Cc1ccc(-c2nnc(Nc3ccc(O)cc3)c3ccccc23)cc1S(=O)(=O)N1CCOCC1,-18%,u,x,-5%,-7%,-10%
C[C@@H]1O[C@@H](O[C@@H]2C=C3CCC4C(CC[C@]5(C)[C@@H](c6ccc(=O)oc6)CC[C@]45O)[C@@]3(C)CC2)[C@H](O)[C@H](O)[C@H]1O (some centres not stated),-14%,u,-2%,u,-2%,-9%
CCOC(=O)c1ccc(N2C(=O)c3n[nH]c(-c4cccs4)c3C2c2ccc(Cl)cc2Cl)cc1 (configuration not stated),14%,u,x,-14%,9%,-3%
NCCCNCCSP(=O)(O)O,7%[57.1 µM],x,-34%,x,x,4%[57.1 µM]
COc1cccc(N2C(=O)/C(=C/c3ccc(C)o3)C(=O)NC2=S)c1,25µM*,0%,-5%,1%,7%,-1%
C[CH2][Hg][S]c1ccccc1C(=O)O,u,u,x,16µM*,-24%,8%
O=C(NCC(c1cccs1)N1CCOCC1)c1cc([N+](=O)[O-])cc([N+](=O)[O-])c1 (configuration not stated),4%,u,-5%,-11%,1%,-7%
O=C1C(Cl)=CC(=Nc2ccc(O)cc2)C=C1Cl,1.6µM*,1%,-3%,-1%,2%,-3%
Cc1ccc(/C=C2\C(=O)NC(=S)N(c3ccc(F)cc3)C2=O)o1,u,-10%,-2%,2%,-6%,1%
NC1C=CC=C(C(=O)O)C1 (configuration not stated),23%[57.1 µM],-3%,14%,1%,0%,6%[57.1 µM]
COc1cccc(N2CCN(C(=O)C3CCCN(S(=O)(=O)c4ccc5c(c4)oc(=O)n5C)C3)CC2)c1 (configuration not stated),20%,u,u,-11%,0%,2%
COC(=O)C1=C(c2ccc(-c3ccccc3)c(F)c2)C[C@@H]2CC[C@H]1N2C(=O)NC1CCCCC1,14%[57.1 µM],18µM*,u,u,11%,-1%[57.1 µM]
Cc1cc(-c2ccccc2)cc(-c2ccccc2)[n+]1CCc1ccccc1,34%,u,-7%,-9%,3%,19%
O=C(Nc1ccc2nc(SCC(=O)N3CCCc4ccccc43)sc2c1)c1ccccc1F,17%,u,x,-16%,-3%,0%
CCN(CC)c1ccc(C=NN2CCCCCC2)cc1,-19%,u,x,-2%,-4%,-11%
CCOc1ccc(-c2cc(C)[n+](CCO)c(-c3ccc(OCC)cc3)c2)cc1,-29%,12µM*,-6%,-7%,-5%,79%
CC(C)[C@@]1(NC(=O)[C@@H]2C[C@@H]3c4cccc5[nH]cc(c45)C[C@H]3N(C)C2)O[C@@]2(O)[C@@H]3CCCN3C(=O)[C@H](Cc3ccccc3)N2C1=O,u,-6%,23µM*!,0%,-2%,-9%[57.1 µM]
SMILES,rTrxR1 inhibitor,Nrf2 block,Mito fusion yeast,A549 viability,IDH1 R132H inh,TrxR1 substrate
COC(=O)C1=C(c2ccc(F)cc2OCc2ccccc2)C[C@@H]2CC[C@H]1N2C(=O)NCCOc1ccccc1,17%[57.1 µM],u,u,-19%,2%,5%[57.1 µM]
CC1=C/C(=N\NC(=S)NCCc2ccccc2)CC(C)(C)C1,-12%,u,14%,4%,0%,-10%
COc1ccc2c(c1)CCC1C2CC[C@@]2(C)C1CC[C@@H]2NCCCCCCN1C(=O)C=CC1=O (some centres not stated),u,x,21%,x,x,8%[57.1 µM]
O=C1NC(=O)N(c2ccc(Cl)cc2)C(=O)/C1=C/c1coc2ccc(O)cc2c1=O,u,12%,1%,9%,-7%,2%
COC(=O)C1=C(c2ccc(-c3ccccc3)c(F)c2)C[C@@H]2CC[C@H]1N2C(=O)NCCCOC(C)C,15%,16µM*,u,-23%,7%,-6%
COc1ccc(N2C(=O)NC(=O)/C(=C/c3ccc(N4CCOCC4)cc3)C2=O)cc1,x,x,-5%,x,x,x
COC(=O)C1=C(c2ccc(F)cc2OCc2ccccc2)C[C@@H]2CC[C@H]1N2C(=O)NCc1ccc(Br)cc1,10%,15µM*,u,-22%,3%,-2%
CCCN(CCC)[C@@H]1CCc2c(F)ccc(O)c2C1,8%,x,x,x,x,x
c1ccc(N2CCN(c3ncnc4c3nc3n4CCCCC3)CC2)cc1,9%,23µM*,x,-16%,-4%,1%
COC(/C(C)=C/C=C/C(C)=C/c1coc(C)n1)C(C)C1CC(O)C2(C)OC2C=CC(C)C2CC(CC(=O)O2)CC2OC2C(=O)O1 (configuration not stated),10µM*,u,x,-10%,3%,1%
CC(C)CC1C(=O)N2CCC[C@H]2[C@]2(O)O[C@](NC(=O)[C@@H]3C=C4c5cccc6[nH]c(Br)c(c56)C[C@H]4N(C)C3)(C(C)C)C(=O)N12 (some centres not stated),13%,16µM*,x,-5%,x,-4%
